Experimental data as given in PubChem BioAssay AID1159580 (chemical genetic matrix, 2015).
The whole screen tested about 5,500 compounds, of which about 2,000 (36%) were called active. Inconclusive results (about 18%) are left out. Rule as the data show it: active = normalized growth mostly below about 0.91 (no sharp cut-off); inconclusive = no clear call, values can overlap the other calls; inactive = mostly above about 0.92. Some of the results follow.

Assay: chemical genetic growth profiling, strain panel (AID 1159580);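 also: tested at 20 µM; growth read once vehicle control cultures reached saturation at 30 °C; 1 = growth at the plate median or of vehicle wells; lower values mean less growth of the strain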
Conditions: growth OD

Measured: normalized growth

COC(=O)c1ccc2c(c1)N(C)S(=O)(=O)CC2=O
inactive: S. cerevisiae deletion strains, locus YBR229C, strain ROT2, hits give low values 0.998 | S. cerevisiae deletion strains, locus YDL101C, strain DUN1, hits give low values 0.964 | S. cerevisiae deletion strains, locus YDR150W, strain NUM1, hits give low values 0.997 | S. cerevisiae deletion strains, locus YEL061C, strain CIN8, hits give low values 0.975 | S. cerevisiae deletion strains, locus YGR078C, strain PAC10, hits give low values 1 | S. cerevisiae deletion strains, locus YHR030C, strain SLT2, hits give low values 0.994 | S. cerevisiae deletion strains, locus YHR087W, strain rtc3, hits give low values 1 | S. cerevisiae deletion strains, locus YJR043C, strain POL32, hits give low values 1.02 | S. cerevisiae deletion strains, locus YJR075W, strain HOC1, hits give low values 1.01 | S. cerevisiae deletion strains, locus YLR039C, strain RIC1, hits give low values 0.989 | S. cerevisiae deletion strains, locus YLR058C, strain SHM2 (second series), hits give low values 1.01 | S. cerevisiae deletion strains, locus YLR085C, strain ARP6, hits give low values 0.853 | S. cerevisiae deletion strains, locus YLR262C, strain YPT6, hits give low values 0.998 | S. cerevisiae deletion strains, locus YML094W, strain GIM5, hits give low values 1 | S. cerevisiae deletion strains, locus YMR219W, strain ESC1, hits give low values 0.996 | S. cerevisiae deletion strains, locus YMR263W, strain SAP30, hits give low values 0.994 | S. cerevisiae deletion strains, locus YMR307W, strain GAS1, hits give low values 0.872 | S. cerevisiae deletion strains, locus YNL128W, strain TEP1, hits give low values 1.01 | S. cerevisiae deletion strains, locus YNL153C, strain GIM3, hits give low values 0.932 | S. cerevisiae deletion strains, locus YNL298W, strain CLA4 (second series), hits give low values 0.987 | S. cerevisiae deletion strains, locus YNL322C, strain KRE1, hits give low values 0.993 | S. cerevisiae deletion strains, locus YNR030W, strain Alg12, hits give low values 0.987 | S. cerevisiae deletion strains, locus YPL055C, strain LGE1, hits give low values 0.99 | S. cerevisiae deletion strains, locus YPL241C, strain CIN2, hits give low values 0.936 | S. cerevisiae deletion strains, locus YPR135W, strain CTF4, hits give low values 1.03 | S. cerevisiae strains, strain wild type, hits give low values 1.01
